The values that follow come from PubChem BioAssay (NCI).

About 83,000 compounds went through this panel and 20% of them were active in at least one assay; those are over-represented in the sample as a whole.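 Negative percent growth values reflect cell death: -40 means 40% of the cells present at the start died, and -100 means all died.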 Values without a mark were called inactive. Calls of active or inactive are those of the source. Rule for the calls: active = growth percent below 10; inactive = the rest.

This test has as its system HL-60(TB) leukemia. The test is described as follows: NCI-60 one-dose screen, 48 h (100 = growth as untreated, 0 = no growth, -100 = all killed). Particulars: 10 µM unless noted.
On to `CCOC(=O)C1C(=O)C(=O)N(C(C)C)C1C(=O)OCC` (centres undefined), for which the growth is 123%.
Consider `O=C1CSC(c2c(F)cccc2Cl)N1NC(=O)C(O)(c1ccccc1)c1ccccc1` (centres undefined), for which the growth was 98.3%.
`Cc1ccc(Nc2nc(N)nc(N)c2N=O)cc1Cl`: the growth is 67.9%.
For `COc1ccc(-c2cn[nH]c2-c2cc(OC)c(OC)c(OC)c2)cc1OCc1ccccc1`, the growth is 20.4%.
As for `O=C(O)C(Cc1ccccc1)N1C(=O)/C(=C/C(Cl)=C/c2ccc([N+](=O)[O-])cc2)SC1=S` (centres undefined), the growth was -8.33% (active).
With `N[C@@H]1CCC[C@H]1NCCCCN1C(=O)c2cccc3cccc(c23)C1=O` the figure was 91.1%; with `COc1cc(CCNc2cnc3cc(N)cc(N)c3n2)cc(OC)c1`, 27.9%; with `COc1cc(C2C(C#N)=C(N)OC3=C2C(=O)c2ccccc2C3=O)cc(OC)c1OC` (centres undefined), 15.2%.
For the compound `Cc1cccc2c(=O)c3c(sc12)c(NCCNCCO)nc1ccccc13`, the growth was -58.4% (active).
With `COc1ccc(C(=O)c2cc(C)c(OC)c(C)c2)cc1OC(=O)CCl` the figure was -43.6% (active); with `CCOC(=O)c1[nH]c(-c2ccc(Cl)cc2)cc1-c1cccnc1`, -20.7% (active).
With `COc1ccc2c(O)cc3c(c2c1)[C@H](CCl)CN3C(=O)c1cc2cc(NC(=O)CCN3CCOCC3)ccc2[se]1` the figure was 66%.
Turning to `COc1c(Cl)ccc2c(-c3nc4cc(Cl)c(F)cc4s3)cc(=O)oc12`, the growth was -18.1% (active).
Take `COc1ccc(C2=CN3CC=CC3CC2=O)cc1` (centres undefined): the growth was 106%.
To `CCOC(=O)c1c(C)nn(CC(O)c2ccccc2)c1NC(=O)Nc1cccc(F)c1` (centres undefined) belongs 107%; to `COc1cc2nc(-c3ccc(Cl)cc3)cc(OCCCN3CCOCC3)c2cc1OC`, 27%.
With `Clc1nc(Oc2ccccc2)nc(-c2cn(-c3ccccc3)c3ccccc23)n1` the figure was 63.2%; with `O=C(CN1CCN(c2cc3c(cc2F)c(=O)c(C(=O)O)cn3C2CC2)CC1)N/N=C/c1ccncc1`, 98%.
As to `Cc1cc(Cl)ccc1NS(=O)(=O)c1ccc(-c2cnc(C3CC3)o2)cc1`, the growth was -36% (active).
With `O=C(/C=C/c1ccccc1)c1ccc(O)c(CN2CCN(c3cc4c(cc3F)c(=O)c(C(=O)O)cn4C3CC3)CC2)c1` the figure was -6% (active); with `Cc1ccc(NC(=O)C(Cl)Cl)cc1`, -48.8% (active).
To `O=C(/C=C/c1nnc2n(Cc3ccccc3)c(=O)c3c4c(sc3n12)CCCC4)c1ccccc1` belongs 43.5%; to `CCCC1OC(c2ccc(C(C)C)cc2)OCC1CC` (centres undefined), 92.7%; to `CS(=O)(=O)Nc1cc(-c2ccc3ncnc(Nc4cccc(Cl)c4F)c3c2)cnc1Cl`, 80.1%.
With `CC1(C)C(N)=Nc2cc(OCCCCN3Cc4ccccc4C3)c(OCC3CC3)cc21` the figure was 99.7%; with `CC(C)[C@H](CN)NC[C@H](C)NS(=O)(=O)c1ccc(C(C)(C)C)cc1`, 95.4%.
In the case of `CCn1c(Sc2nnc(NC(=O)CSC(=S)N3CCCCC3)s2)nc2c1c(=O)n(C)c(=O)n2C`, the growth was 95%.
To `O=C(Oc1ccc([N+](=O)[O-])cc1)c1ccc(CBr)cc1` belongs 71.8%; to `N/C(=N\c1nc2ccccc2s1)NC(=NC1CCCCC1)NC1CCCCC1`, -36.3% (active); to `c1ccc2[nH]c(-c3ccc(OCCCCCOc4ccc(-c5nc6ccccc6[nH]5)cc4)cc3)nc2c1`, -45.7% (active).
With `O=C/C=C/c1ccc([N+](=O)[O-])cc1Cl` the figure was 82.6%.
To `O=C(NC1CCS(=O)(=O)C1)c1ccc(C(=O)c2ccccc2)cc1` (centres undefined) belongs 191%; to `COc1ccc(-c2nc3sc4c(c3c(=O)[nH]2)CCCCCC4)cc1`, 29%; to `Clc1ccc2c(c1)NC1(CCSc3ccccc31)n1nccc1-2` (centres undefined), 97.4%.
`COc1cc(/C=N/NC(=O)c2cnn3c2NC(c2ccccc2)C3)ccc1Oc1ccccc1` (centres undefined): the growth is 14.3%.
To `COC(=O)/C=C1\SC(=Nc2cccc(OC)c2)N(CCc2c[nH]c3ccccc23)C1=O` belongs 22.2%; to `CN(C)CCCN=c1cc2c(=O)n(CCCN(C)C)c(=O)c3c(NCCCN(C)C)cc4c(O)n(CCCN(C)C)c(=O)c1c4c3-2`, 61.2%; to `Nc1cnc(C(=O)NNc2nc3cc(F)ccc3n3cccc23)cn1`, 12.1%.
Consider `Brc1ccc(Nc2csc(-c3ccccn3)n2)cc1`, for which the growth is 99.6%.
